MLL AF4-AF9 inh = MLL-AF4/AF9 protein interaction inhibition. P42568. AlphaScreen, biotin-AF4 peptide binding to FLAG-AF9. inhibition, % at 10 µM. 350,000 compounds, 0.47% hits. AID 651704;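 active = every replicate reaching a set inhibition limit, whatever the replicate mean, cut at about 25% in these data; inconclusive = mean inhibition reaches that limit but some replicates miss it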;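 note: 0% = plate neutral control median and 100% = total signal loss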
ERAP1 HTS inh = ERAP1 (human) enzyme inhibition | Q9NZ08 | recombinant ERAP1, Leu-AMC fluorescence, 60 min | 340,000 compounds, 0.15% hits | inhibition, % at 10.7 µM;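 active = mean replicate inhibition of at least 30%, or all replicates individually reaching that 30% level; inactive = mean below 30% and not every replicate reaching it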;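 note: 0% = neutral control wells and 100% = L-leucinethiol positive control wells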
FGF22 binding = binders of recombinant human FGF22 by thermal shift | AID 651658 | Q9HCT0 | activity (Tm shift, normalised), % at 9.99 µM | 340,000 compounds, 1.5% hits | SYPRO orange fluorescence; percent of sucrose octasulfate shift, DMSO zero;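 active = mean Tm shift, scaled 0 neutral to 100 positive control, at about 1.3% or above, every replicate too, limit read from the data; inconclusive = no clear call, values can overlap the other calls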
Target sequence (Q9HCT0 whole entry, looked up): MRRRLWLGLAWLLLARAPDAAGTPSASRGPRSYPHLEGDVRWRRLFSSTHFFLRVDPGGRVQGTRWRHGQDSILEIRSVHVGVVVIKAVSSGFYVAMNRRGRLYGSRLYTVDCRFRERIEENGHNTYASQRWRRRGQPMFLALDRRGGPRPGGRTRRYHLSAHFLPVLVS
RAD52 inh = blocks human RAD52 DNA annealing; P43351; recombinant RAD52 DNA annealing, FRET fluorescence; inhibition, % at 18.7 µM; 360,000 compounds, 0.46% hits; AID 651710;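 active = every replicate showing at least 50% inhibition; inconclusive = mean inhibition at least 50% but not in every replicate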
Target sequence (P43351 whole entry, looked up): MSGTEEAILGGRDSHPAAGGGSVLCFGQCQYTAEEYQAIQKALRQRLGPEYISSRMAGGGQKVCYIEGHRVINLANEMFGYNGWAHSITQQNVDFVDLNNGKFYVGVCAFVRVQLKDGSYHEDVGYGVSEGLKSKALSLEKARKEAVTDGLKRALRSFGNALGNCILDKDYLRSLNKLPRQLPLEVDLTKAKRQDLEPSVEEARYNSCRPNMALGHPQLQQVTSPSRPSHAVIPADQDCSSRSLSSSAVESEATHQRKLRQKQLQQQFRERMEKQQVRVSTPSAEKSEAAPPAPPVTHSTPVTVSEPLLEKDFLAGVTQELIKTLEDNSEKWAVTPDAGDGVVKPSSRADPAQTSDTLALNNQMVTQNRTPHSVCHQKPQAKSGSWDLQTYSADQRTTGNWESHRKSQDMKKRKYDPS
DENV2 CPE = protects cells from dengue virus 2 cytopathic effect; CPE inhibition, % at 9.99 µM; DENV2-infected cells, cytopathic effect rescue, plate reader; 350,000 compounds, 1.7% hits; in the data active = CPE inhibition above about 20%, passing the limit was not always enough; inconclusive = no clear call, values can overlap the other calls; tested in BHK-21 cells;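 note: 0% = median of neutral control wells and 100% = median of positive control wells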
Starred values were filed as active, the others as inactive; i = inactive; ? = inconclusive; . = no result shown; ! = not confirmed by another sample. Only some compounds are listed: those with a hit (about 4% of all), similar ones and a draw of the others.

SMILES | MLL AF4-AF9 inh | ERAP1 HTS inh | FGF22 binding | RAD52 inh | DENV2 CPE
CC(C)NC(=O)N(C)C[C@H]1Oc2ncc(C#CC3(O)CCCC3)cc2C(=O)N([C@@H](C)CO)C[C@@H]1C | -2.6 | -0.9 | 0.1 | 13.0 | 31.8*
CC(C)Nc1nc(-c2ccccc2CO)c2sccc2n1 | -39.9 | -14.6 | 43.3* | -11.0 | 10.2
O=C(C[C@H]1CC[C@@H]2[C@H](COC[C@H](O)CN2C(=O)Cc2ccccc2)O1)NC1CCCC1 | -8.1 | 0.5 | 0.1 | -2.1 | 88.5*
N/C(=N\OC(=O)c1cc(Cl)ccc1Cl)c1ccncc1 | -1.6 | -4.0 | 42.8 | -2.4 | 0.4
Cc1cc(-c2nn(-c3ccccc3F)cc2CN2CCC(O)CC2)c(C)s1 | 0.6 | . | 0.3 | -4.8 | 12.5
CO[C@@H]1CN(C)C(=O)c2cc(NC(=O)C3CC3)ccc2OC[C@@H](C)N(C(=O)C2CCCCC2)C[C@H]1C | -1.2 | 0.9 | -0.4 | 0.0 | -3.9
COc1ccc(C(=O)C2CCCN(C(=O)c3cccs3)C2)cc1F (stereo not drawn) | -10.3 | -2.5 | 42.7 | -6.2 | 1.8
C[C@@H]1CCCCO[C@H](CN(C)S(=O)(=O)c2ccc(Cl)cc2)[C@H](C)CN([C@@H](C)CO)C(=O)c2cc(NC(=O)Nc3ccc4c(c3)OCO4)ccc2O1 | 0.8 | -1.4 | 0.0 | -13.9 | 34.3*
CC(=O)c1cccc(CN2CCN(C(C)C)C(CCO)C2)c1 (stereo not drawn) | -8.5 | 0.6 | 43.5* | -2.9 | -1.1
C[C@@H]1CN([C@H](C)CO)C(=O)Cc2cc(NC(=O)c3ccncc3)ccc2O[C@H]1CN(C)CC1CCCCC1 | -0.2 | 2.9 | -0.1 | -2.0 | -5.4
C[C@@H]1CN([C@H](C)CO)C(=O)c2cc(NC(=O)c3ccccc3)ccc2O[C@@H](C)CCCCO[C@@H]1CN(C)C(=O)c1ccccc1 | -15.9 | . | 1.4* | . | .
CCOc1ccccc1CNC(CC)CO (stereo not drawn) | -1.1 | -2.8 | 43.5* | -14.3 | 5.6
CCC(=O)N1[C@@H]2c3ccc(/C=C/c4ccccc4)c(=O)n3C[C@H]1[C@H](CO)[C@H]2C(=O)N(C)C | -0.8 | 37.6* | 0.0 | -6.3 | -0.2
COC(=O)c1ccc(NC(=O)C2CC3CCC2C3)cc1 (stereo not drawn) | -3.2 | . | -0.1 | -6.9 | 47.5*
CCOc1ccc(C(=O)N2CCN(c3cnn(-c4ccccc4)c(=O)c3Cl)CC2)cc1 | -0.7 | -4.1 | 44.0* | 0.0 | 0.7
CC=Cc1ccc2n(c1=O)C[C@H]1[C@H](CO)[C@@H](C(=O)NCCc3ccccc3)N(CCC)[C@@H]21 (mixture of isomers) | 1.9 | -1.7 | 0.1 | -8.4 | -6.8
Cc1ccc(SCCNC(=O)c2ccccc2F)cc1 | 0.1 | 1.3 | . | -3.8 | 17.6
COc1ccc2c3c(n(C)c2c1)[C@H](CO)N(C(=O)Nc1ccc(F)cc1)CC31CCN(C(=O)CN2CCOCC2)CC1 | 0.7 | 3.5 | 0.0 | 20.1 | -1.3
C[C@@H]1CN([C@H](C)CO)S(=O)(=O)c2ccc(C#CC3CCCC3)cc2O[C@H]1CN(C)Cc1cccnc1 | 8.1 | -0.3 | -0.7 | -10.0 | -2.1
CCNC(=O)C[C@H]1CC[C@H]2[C@@H](COC[C@@H](O)CN2Cc2ccncc2)O1 | -3.4 | 0.7 | 0.1 | -8.5 | -8.7
O=C(Nc1ccc(F)cc1)N[C@@H]1C[C@@H]2O[C@H](CO)CC[C@@H]2O[C@@H]1CCc1ccc(-c2ccccc2)cc1 | -3.5 | -2.2 | -0.7 | -4.7 | -16.5
C#CCOCCOCCOCCNc1nc(N2CCOCC2)nc(N2CCN(C(=O)[C@H](CCCCN)n3cc(CCCC)nn3)CC2)n1 | 9.1 | -3.6 | 0.0 | 41.1 | ?
COc1ccc2c3c(n(C)c2c1)[C@H](CO)N(CC1CC1)CC31CCN(C(=O)CN(C)C)CC1 | 11.3 | -0.6 | -0.2 | 54.1* | 4.2
C[C@H]1CN([C@@H](C)CO)C(=O)CCCn2nncc2CO[C@@H]1CN(C)C(=O)C1CC1 | -0.6 | -1.9 | 0.1 | 6.4 | -3.2
O=C(Nc1ccccc1F)N[C@@H]1CC[C@H](CCNC(=O)C2CCC2)O[C@H]1CO | -3.0 | 0.9 | 0.0 | -0.1 | ?
SMILES | MLL AF4-AF9 inh | ERAP1 HTS inh | FGF22 binding | RAD52 inh | DENV2 CPE
O=C(c1cc2cc([N+](=O)[O-])ccc2oc1=O)N1CCOCC1 | -1.2 | -7.8 | 43.2* | -20.0 | -1.4
COc1ccc(NC(=O)N2[C@@H]3CNC[C@H]2C3c2ccc(-c3ccc(C)cc3)cc2)cc1 (stereo partly drawn) | 12.5 | -0.9 | . | 49.4 | 32.7*!
CN(C)CC(=O)N1[C@@H](CO)[C@@H](c2ccccc2)C12CN(C(=O)c1ccccc1)C2 | 0.0 | -0.9 | -0.1 | -33.7 | 10.7
O=C(c1ccc(NC2=NC3CS(=O)(=O)CC3S2)cc1)N1CCN(c2ccccc2F)CC1 (stereo not drawn) | 48.3* | 3.7 | 0.0 | -16.9 | 0.2
NCC[C@H]1CC[C@@H](NC(=O)C2CC2)[C@@H](CO)O1 | -4.0 | -3.0 | . | -9.8 | 9.6
C[C@@H]1CCCCO[C@H](CN(C)Cc2ccc(Cl)c(Cl)c2)[C@@H](C)CN([C@H](C)CO)C(=O)c2cc(NS(=O)(=O)c3cccs3)ccc2O1 | -1.6 | -3.7 | 1.2* | 7.4 | 8.4
CC(C)NC(=O)N(C)C[C@H]1Oc2cc(-c3cccnc3)ccc2S(=O)(=O)N([C@H](C)CO)C[C@H]1C | 1.7 | 0.6 | . | -1.7 | -5.0
O=C(CN1CCOCC1)NCC[C@H]1CC[C@H](NC(=O)Cc2ccccn2)[C@@H](CO)O1 | -1.3 | 1.8 | 0.0 | -20.1 | 24.4*
COc1ccc(S(=O)(=O)Nc2ccc3c(c2)[C@H]2C[C@@H](CC(=O)O)O[C@H](CO)[C@H]2O3)cc1 | -3.9 | -0.1 | 0.2 | -6.6 | 3.4
COc1ccc(-c2ccc(C3[C@H]4CNC[C@@H]3N4C(=O)Nc3ccc4c(c3)OCO4)cc2)cc1 (stereo partly drawn) | 20.4 | 0.7 | . | 46.7 | 24.6*!
Cc1ccc(C2Nc3ccccc3NC3=C2C(=O)OC(C)C3)cc1 (stereo not drawn) | 4.1 | 0.1 | 0.3 | -22.0 | -9.0
OC[C@H]1[C@H](c2ccc(C#Cc3cccnc3)cc2)[C@@H]2CN(Cc3ccccc3F)CCCCN12 | -3.4 | -2.7 | -0.4 | 31.4 | 15.3
C[C@H]1CN([C@@H](C)CO)C(=O)Cc2cc(N(C)C)ccc2O[C@@H]1CN(C)Cc1ccc(Oc2ccccc2)cc1 | 26.4* | -4.2 | -0.6 | 23.5 | 10.5
COc1ccc(C(=O)N2CCCCC2c2cc(C(=O)Nc3ccc(OC)cc3C)no2)cc1 (stereo not drawn) | -1.8 | -0.5 | 1.3 | -3.7 | 13.8
CO[C@H]1CN(C)C(=O)c2cc(NC(=O)C3CC3)ccc2OC[C@@H](C)N(CCC(F)(F)F)C[C@H]1C | -2.7 | 1.0 | 0.0 | 1.4 | -2.8
O=C(CSc1nc2ccccc2c(=O)n1-c1ccc(F)cc1)Nc1ccc(N2CCOCC2)cc1 | -4.4 | 9.9 | -0.1 | -3.8 | 4.8
CC(C)c1cn(CC[C@H]2CC[C@H](NC(=O)C3CC3)[C@H](CO)O2)nn1 | 2.3 | 4.1 | -0.1 | 4.7 | 61.9*
O=C(Cc1cccnc1)N[C@H]1CC[C@@H](CCn2cc(Cc3ccccc3)nn2)O[C@H]1CO | -1.1 | 0.7 | -0.1 | -4.1 | 88.5*
C[C@@H]1CCCCO[C@H](CN(C)Cc2ccc3c(c2)OCO3)[C@@H](C)CN([C@@H](C)CO)C(=O)c2cc(NC(=O)Nc3ccc(C(F)(F)F)cc3)ccc2O1 | 10.8 | 0.0 | -1.4 | 61.2* | -32.0
